# Molecular target: Protein kinase C theta type (Homo sapiens) (UniProt Q04759)
# Settings: at 1 µM; call rule not given here
# Chain of Protein kinase C theta type (Homo sapiens) (Q04759 whole entry, looked up): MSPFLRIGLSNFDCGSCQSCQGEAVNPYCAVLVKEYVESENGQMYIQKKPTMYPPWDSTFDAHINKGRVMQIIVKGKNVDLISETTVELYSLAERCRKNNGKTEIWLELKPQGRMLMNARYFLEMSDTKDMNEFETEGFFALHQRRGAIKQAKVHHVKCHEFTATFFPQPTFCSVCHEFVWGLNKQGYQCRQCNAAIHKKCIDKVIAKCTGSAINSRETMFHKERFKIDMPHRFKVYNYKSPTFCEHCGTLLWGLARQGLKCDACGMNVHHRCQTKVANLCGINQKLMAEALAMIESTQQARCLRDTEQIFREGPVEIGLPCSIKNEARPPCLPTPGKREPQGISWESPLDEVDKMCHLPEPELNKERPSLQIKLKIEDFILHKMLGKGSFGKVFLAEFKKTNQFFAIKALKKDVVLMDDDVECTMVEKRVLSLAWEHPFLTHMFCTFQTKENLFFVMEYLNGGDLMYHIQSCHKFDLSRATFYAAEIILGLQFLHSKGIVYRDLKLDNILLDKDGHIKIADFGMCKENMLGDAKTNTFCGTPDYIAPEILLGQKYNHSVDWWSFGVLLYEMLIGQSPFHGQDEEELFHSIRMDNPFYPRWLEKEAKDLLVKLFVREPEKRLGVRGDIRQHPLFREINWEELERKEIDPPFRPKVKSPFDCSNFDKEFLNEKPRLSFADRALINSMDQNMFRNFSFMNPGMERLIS
row,SMILES,residual activity [%]
1,CCCC(=O)Oc1ccc2[nH]c(C(=O)c3cc4ccccc4[nH]3)cc2c1,92
2,CC(C)[C@H](CO)Nc1nc(Nc2cc(N)cc(Cl)c2)c2ncn(C(C)C)c2n1,77
3,COc1cc2nccc(Oc3ccc(NC(=S)NC(=O)c4ccccc4C)cc3)c2cc1OC,89
4,O=C1NC(=O)C(c2c[nH]c3ccccc23)=C1c1c[nH]c2ccccc12,5
5,Nc1ncnc2c1c(-c1ccc(Oc3ccccc3)cc1)cn2C1CCCC1,94
6,COc1cc2ncnc(Nc3cccc(Cl)c3)c2cc1OC,105
7,O=C1C(Cl)=C(N2C(=O)CCC2=O)C(=O)c2ccccc21,92
8,O=C1NC(=O)c2c1c1c3ccccc3[nH]c1n1cncc21,71
9,CSc1nc(-c2ccc(F)cc2)c(-c2ccnc(NC(C)c3ccccc3)c2)[nH]1 (stereo not given),101
10,CC(C)c1nn(-c2c(Cl)cccc2Cl)c2nc(Cc3ccc(OCCO)cc3)[nH]c(=O)c12,90
11,O=C1NC(=O)C(c2cn(CCCn3ccnc3)c3ccccc23)=C1Nc1ccccc1,3
12,COc1ccc2c(c1)c(C1=C(c3c[nH]c4ccccc34)C(=O)NC1=O)cn2CCCN(C)C,3
13,O=c1cc(N2CCOCC2)oc2c1ccc1ccccc12,94
14,O=c1cc(N2CCNCC2)oc2c(-c3ccccc3)cccc12,102
15,Nc1ncnc2[nH]nc(Nc3ccc(F)cc3)c12,107
16,NC(=O)Nc1sc(-c2ccc(F)cc2)cc1C(N)=O,83
17,O=C(O)/C=C/c1cc(Br)c(Br)c(Br)c1Br,100
18,Cn1sc(=O)n(Cc2ccccc2)c1=O,89
19,O=C1Nc2ccc(Cl)cc2/C1=C/c1cc(Cl)c(O)c(Cl)c1,99
20,CC(C)(C)n1nc(Cc2cccc3ccccc23)c2c(N)ncnc21,98
21,O=C1Cc2c([nH]c3ccc(Br)cc23)-c2ccccc2N1,49
22,COc1cc2nccc(Oc3ccc(NC(=O)Nc4cc(C)on4)c(Cl)c3)c2cc1OC,100
23,O=S(=O)(NCCNC/C=C/c1ccc(Br)cc1)c1cccc2cnccc12,61

# Molecular target: Protein kinase C theta type (Homo sapiens) (UniProt Q04759)
# Settings: at 10 µM
row,SMILES,residual activity [%]
1,Nc1n[nH]c2nc3ccccc3nc12,85
2,CCCC(=O)Oc1ccc2[nH]c(C(=O)c3cc4ccccc4[nH]3)cc2c1,75
3,CC(C)[C@H](CO)Nc1nc(Nc2cc(N)cc(Cl)c2)c2ncn(C(C)C)c2n1,23
4,COc1cc2nccc(Oc3ccc(NC(=S)NC(=O)c4ccccc4C)cc3)c2cc1OC,97
5,O=S(=O)(c1cccc2cnccc12)N1CCCNCC1,67
6,O=C1NC(=O)C(c2c[nH]c3ccccc23)=C1c1c[nH]c2ccccc12,2
7,Nc1ncnc2c1c(-c1ccc(Oc3ccccc3)cc1)cn2C1CCCC1,109
8,COc1cc2ncnc(Nc3cccc(Cl)c3)c2cc1OC,101
9,O=C1C(Cl)=C(N2C(=O)CCC2=O)C(=O)c2ccccc21,85
10,CSc1nc(-c2ccc(F)cc2)c(-c2ccnc(NC(C)c3ccccc3)c2)[nH]1 (stereo not given),72
11,CC(C)c1nn(-c2c(Cl)cccc2Cl)c2nc(Cc3ccc(OCCO)cc3)[nH]c(=O)c12,80
12,O=C1NC(=O)C(c2cn(CCCn3ccnc3)c3ccccc23)=C1Nc1ccccc1,2
13,COc1ccc2c(c1)c(C1=C(c3c[nH]c4ccccc34)C(=O)NC1=O)cn2CCCN(C)C,1
14,O=c1cc(N2CCOCC2)oc2c1ccc1ccccc12,105
15,COc1cc2c(cc1OC)-c1n[nH]c(Nc3cccc(F)c3)c1C2,81
16,O=c1cc(N2CCNCC2)oc2c(-c3ccccc3)cccc12,94
17,Nc1ncnc2[nH]nc(Nc3ccc(F)cc3)c12,92
18,NC(=O)Nc1sc(-c2ccc(F)cc2)cc1C(N)=O,50
19,O=C(O)/C=C/c1cc(Br)c(Br)c(Br)c1Br,90
20,Cn1sc(=O)n(Cc2ccccc2)c1=O,85
21,O=C1Nc2ccc(Cl)cc2/C1=C/c1cc(Cl)c(O)c(Cl)c1,76
22,CC(C)(C)n1nc(Cc2cccc3ccccc23)c2c(N)ncnc21,92
23,O=C1Cc2c([nH]c3ccc(Br)cc23)-c2ccccc2N1,31
24,COc1cc2nccc(Oc3ccc(NC(=O)Nc4cc(C)on4)c(Cl)c3)c2cc1OC,98
25,O=S(=O)(NCCNC/C=C/c1ccc(Br)cc1)c1cccc2cnccc12,17

# Molecular target: T1, Protein kinase C iota type (Homo sapiens) (UniProt P41743)
# T1 sequence (whole entry): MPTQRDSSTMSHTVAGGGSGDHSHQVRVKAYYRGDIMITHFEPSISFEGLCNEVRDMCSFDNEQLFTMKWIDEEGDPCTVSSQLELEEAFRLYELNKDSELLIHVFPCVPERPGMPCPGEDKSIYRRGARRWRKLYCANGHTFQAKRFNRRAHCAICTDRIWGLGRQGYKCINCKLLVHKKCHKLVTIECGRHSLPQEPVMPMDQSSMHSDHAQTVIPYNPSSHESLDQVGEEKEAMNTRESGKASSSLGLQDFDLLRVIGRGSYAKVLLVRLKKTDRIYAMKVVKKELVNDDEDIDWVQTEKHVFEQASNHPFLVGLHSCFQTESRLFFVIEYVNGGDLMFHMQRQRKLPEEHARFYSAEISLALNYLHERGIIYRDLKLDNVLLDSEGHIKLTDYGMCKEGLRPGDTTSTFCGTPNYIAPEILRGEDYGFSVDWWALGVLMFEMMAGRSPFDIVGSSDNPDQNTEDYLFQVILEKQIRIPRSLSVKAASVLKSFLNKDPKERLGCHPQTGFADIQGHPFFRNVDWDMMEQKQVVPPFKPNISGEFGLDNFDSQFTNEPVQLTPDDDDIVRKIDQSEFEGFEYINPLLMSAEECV
# Settings: at 1 µM
row,SMILES,residual activity
1,CCCC(=O)Oc1ccc2[nH]c(C(=O)c3cc4ccccc4[nH]3)cc2c1,99% (inactive)
2,O=C(c1ccccc1)c1ccc(N2CCOCC2)cc1O,78% (inactive)
3,COc1cc2nccc(Oc3ccc(NC(=S)NC(=O)c4ccccc4C)cc3)c2cc1OC,88% (inactive)
4,O=C1NC(=O)C(c2c[nH]c3ccccc23)=C1c1c[nH]c2ccccc12,116% (inactive)
5,Nc1ncnc2c1c(-c1ccc(Oc3ccccc3)cc1)cn2C1CCCC1,87% (inactive)
6,Nc1ncnc2c1cnn2-c1ccccc1,102% (inactive)
7,O=C1C(Cl)=C(N2C(=O)CCC2=O)C(=O)c2ccccc21,118% (inactive)
8,O=C1NC(=O)c2c1c1c3ccccc3[nH]c1n1cncc21,102% (inactive)
9,CC(C)c1nn(-c2c(Cl)cccc2Cl)c2nc(Cc3ccc(OCCO)cc3)[nH]c(=O)c12,99% (inactive)
10,O=c1cc(N2CCOCC2)oc2c1ccc1ccccc12,85% (inactive)
11,O=c1cc(N2CCNCC2)oc2c(-c3ccccc3)cccc12,93% (inactive)
12,Nc1ncnc2[nH]nc(Nc3ccc(F)cc3)c12,113% (inactive)
13,NC(=O)Nc1sc(-c2ccc(F)cc2)cc1C(N)=O,109% (inactive)
14,O=C(O)/C=C/c1cc(Br)c(Br)c(Br)c1Br,96% (inactive)
15,Cn1sc(=O)n(Cc2ccccc2)c1=O,87% (inactive)
16,O=C1Nc2ccc(Cl)cc2/C1=C/c1cc(Cl)c(O)c(Cl)c1,85% (inactive)
17,CC(C)(C)n1nc(Cc2cccc3ccccc23)c2c(N)ncnc21,115% (inactive)

# — ChEMBL document CHEMBL2218924, “A broad activity screen in support of a chemogenomic map for kinase signalling research and drug discovery” (Biochem J, 2013)
